These results are taken from PubChem BioAssay.

Activity calls are given as the source filed them.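 Rule for the calls, unless noted: active = luciferase signal above three times the same-plate solvent-only control wells; inactive = the rest.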

Chain of NAD(+) hydrolase SARM1 (Homo sapiens) (Q6SZW1 whole entry, looked up): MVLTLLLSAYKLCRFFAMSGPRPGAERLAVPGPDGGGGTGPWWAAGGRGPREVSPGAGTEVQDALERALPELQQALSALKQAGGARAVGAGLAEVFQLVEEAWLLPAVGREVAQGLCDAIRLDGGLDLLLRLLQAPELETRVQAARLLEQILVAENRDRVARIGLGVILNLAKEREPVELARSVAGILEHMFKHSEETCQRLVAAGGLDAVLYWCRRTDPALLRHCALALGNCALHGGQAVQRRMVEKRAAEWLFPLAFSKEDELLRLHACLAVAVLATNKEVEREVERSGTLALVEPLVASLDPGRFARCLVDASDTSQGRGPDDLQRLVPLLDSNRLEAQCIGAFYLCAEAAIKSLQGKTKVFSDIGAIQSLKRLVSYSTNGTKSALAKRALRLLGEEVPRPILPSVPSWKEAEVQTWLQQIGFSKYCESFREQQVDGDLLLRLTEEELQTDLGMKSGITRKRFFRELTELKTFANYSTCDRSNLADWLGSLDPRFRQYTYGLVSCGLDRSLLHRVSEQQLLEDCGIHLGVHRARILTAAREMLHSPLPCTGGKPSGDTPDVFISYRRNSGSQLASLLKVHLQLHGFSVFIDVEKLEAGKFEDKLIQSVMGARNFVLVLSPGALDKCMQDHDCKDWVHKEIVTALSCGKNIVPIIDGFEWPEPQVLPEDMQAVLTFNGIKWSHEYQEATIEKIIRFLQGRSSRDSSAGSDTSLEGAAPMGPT

The first assay has as its target NAD(+) hydrolase SARM1 (Homo sapiens) (UniProt Q6SZW1). The assay is described as follows: blocking NAD cleavage by SARM1 SAM-TIR – cell lysate, NAD-Glo luminescence (AID 1508614;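 active = compound whose remaining NAD level is above about 45 nM, limit read from the data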;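 note: higher remaining NAD means stronger inhibition of SARM1 NADase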). The settings on record: SAM-TIR HEK293T lysate NADase, at 1 µM, active compounds read high.
In the case of `COc1ccc(O)c(C(C)(C)C)c1`, the remaining NAD is 10 nM (inactive).
With `CN1C2CC(OC(=O)C(CO)c3ccccc3)CC1C(O)C2` (configuration not stated), the remaining NAD was 10 nM (inactive).
On the same count and under the same terms, the figure for `CC(=O)[C@H]1CC[C@H]2[C@@H]3CC[C@@H]4C[C@H](O)CC[C@]4(C)[C@H]3CC[C@]12C` is 10 nM (inactive); for `O=c1nc(O)n(Cl)c(=O)n1Cl` it is 10 nM (inactive).
In the case of `CC[C@H]1[C@@H]2C[C@H]3[C@@H]4N(C)c5ccccc5[C@]45C[C@@H]([C@H]2[C@H]5O)N3[C@@H]1O`, the remaining NAD is 10 nM (inactive).
The same measure, in the same setting: the figure for `CC[C@@H](c1cccc(O)c1)[C@@H](C)CN(C)C` is 10 nM (inactive); for `O=C(NN=Cc1ccc([N+](=O)[O-])o1)c1cc([N+](=O)[O-])cc([N+](=O)[O-])c1O` it is 10 nM (inactive); for `NC(=O)C[S@@](=O)C(c1ccccc1)c1ccccc1` it is 10 nM (inactive).
Consider `OC[C@@H](O)[C@H]1O[C@@H]2O[C@H](C(Cl)(Cl)Cl)O[C@@H]2[C@H]1O`, for which the remaining NAD was 10 nM (inactive).
As to `C=C[C@H]1CN2CC[C@H]1C[C@H]2[C@H](OC(=O)OCC)c1ccnc2ccc(OC)cc12`, the remaining NAD was 10 nM (inactive).
In the case of `CCN1C[C@]2(COC)[C@H](O)C[C@H](OC)[C@]34C1[C@H]([C@H](OC)[C@H]23)[C@]1(OC(C)=O)[C@H]2[C@@H](OC(=O)c3ccccc3)[C@](O)(C[C@H]24)[C@@H](OC)[C@@H]1O`, the remaining NAD is 10 nM (inactive).
Same read-out and setting: the figure for `C[N+]1([O-])[C@@H]2CC[C@H]1CC(OC(=O)C(CO)c1ccccc1)C2` (some centres not stated) is 10 nM (inactive); for `CC(N)C(O)c1ccccc1` (configuration not stated) it is 10 nM (inactive); for `C=CCNCCCCCCCCCC` (tested in a mixture with another compound) it is 10 nM (inactive).

The target in a further assay is Mitogen-activated protein kinase 7 (Homo sapiens) (UniProt Q13164). The assay is described as follows: Gal4-ERK5 driven luciferase induction – cell-based, HTS, primary screen (AID 1508626).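 Note: luciferase driven by Gal4-ERK5 fusion binding five Gal4 sites before minimal TATA.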 The settings on record: HeLa Gal4-ERK5 transactivation, 18 h, at 5 µM, active compounds read high.
Chain of Mitogen-activated protein kinase 7 (Homo sapiens) (Q13164 whole entry, looked up, the tested form may be a part): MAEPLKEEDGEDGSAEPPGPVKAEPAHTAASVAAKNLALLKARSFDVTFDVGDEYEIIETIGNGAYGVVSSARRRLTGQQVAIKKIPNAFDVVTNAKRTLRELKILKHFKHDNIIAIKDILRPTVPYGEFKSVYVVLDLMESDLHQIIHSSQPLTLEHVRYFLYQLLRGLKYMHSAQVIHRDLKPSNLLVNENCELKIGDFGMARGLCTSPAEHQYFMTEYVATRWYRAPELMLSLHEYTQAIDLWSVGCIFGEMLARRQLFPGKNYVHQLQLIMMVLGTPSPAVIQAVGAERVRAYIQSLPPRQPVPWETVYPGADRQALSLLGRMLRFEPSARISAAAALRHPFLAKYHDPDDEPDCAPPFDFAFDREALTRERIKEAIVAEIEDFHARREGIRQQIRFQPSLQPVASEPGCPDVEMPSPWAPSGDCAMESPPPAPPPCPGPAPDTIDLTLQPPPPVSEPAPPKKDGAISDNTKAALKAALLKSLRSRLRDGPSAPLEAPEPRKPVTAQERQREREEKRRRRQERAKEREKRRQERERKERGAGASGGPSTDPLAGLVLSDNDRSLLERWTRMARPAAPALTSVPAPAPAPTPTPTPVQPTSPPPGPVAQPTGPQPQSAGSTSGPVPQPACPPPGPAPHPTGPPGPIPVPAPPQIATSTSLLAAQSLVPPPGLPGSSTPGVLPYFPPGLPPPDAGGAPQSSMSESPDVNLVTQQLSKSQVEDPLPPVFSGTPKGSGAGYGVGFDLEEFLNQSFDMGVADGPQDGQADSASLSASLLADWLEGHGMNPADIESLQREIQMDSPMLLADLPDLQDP
For the molecule `CC(=O)O[C@@H]1[C@H]2CC[C@H]3[C@@](C)(O)[C@@H]4C[C@H](O)C(C)(C)[C@@]4(O)[C@@H](O)C[C@@]13C[C@@]2(C)O`, the luciferase signal was 32 AU (inactive).
For the molecule `COC1=C[C@]23CCCN2CCc2cc4c(cc2[C@@H]3[C@@H]1O)OCO4`, the luciferase signal is 56 AU (inactive).
Consider `CC(=O)O[C@H]1[C@H]2[C@@H](OC(=O)Cc3ccccc3)[C@@H](C)C[C@]2(OC(C)=O)C(=O)/C(C)=C/[C@@H]2[C@H](CC[C@@]13CO3)C2(C)C`, for which the luciferase signal was 56 AU (inactive).
As to `CC[C@H]1[C@@H]2C[C@H]3[C@@H]4N(C)c5ccccc5[C@]45C[C@@H]([C@H]2[C@H]5O)N3[C@@H]1O`, the luciferase signal was 116 AU (inactive).
As to `CC(=O)[C@H]1CC[C@H]2[C@@H]3CC[C@H]4C[C@H](O)CC[C@]4(C)[C@H]3CC[C@]12C`, the luciferase signal was 24 AU (inactive).
On to `CC(=O)O[C@H]1C(=O)[C@@]2(C)[C@H]([C@H](OC(=O)c3ccccc3)[C@]3(O)C[C@H](O)C(C)=C1C3(C)C)[C@]1(OC(C)=O)CO[C@@H]1C[C@@H]2O`, for which the luciferase signal was 136 AU (inactive).
Regarding `CCC(C)C(=O)OC1C[C@@]2(C)[C@H](c3ccoc3)OC(=O)CC23OC2(C)OC34C(OC(=O)C(C)C)[C@@]3(O)[C@@H](OC(=O)C5(C)OC5C)[C@@]5(C)C[C@]3(O)[C@@](C)([C@H]5CC(=O)OC)C14O2` (some centres not stated), the luciferase signal is 44 AU (inactive).
As to `COC(=O)C1=CO[C@@H](C)[C@@H]2CN3CC[C@@]4(C(=O)Nc5ccccc54)[C@H]3C[C@H]12`, the luciferase signal was 32 AU (inactive).
On the same count and under the same terms, the figure for `C[N+]12CC[C@@]34c5ccccc5N5C(=O)CC6OCC=C(C1)[C@H](CC32)[C@@H]6C54` (some centres not stated) is 140 AU (inactive); for `C[C@@H]1CC[C@@]2(OC1)O[C@H]1[C@@H](O)[C@H]3[C@@H]4CC[C@H]5C[C@@H](O[C@@H]6O[C@H](CO)[C@H](O[C@@H]7O[C@H](CO)[C@@H](O)[C@H](O[C@@H]8OC[C@@H](O)[C@H](O)[C@H]8O)[C@H]7O[C@@H]7O[C@H](CO)[C@H](O)[C@H](O[C@@H]8O[C@H](CO)[C@@H](O)[C@H](O)[C@H]8O)[C@H]7O)[C@H](O)[C@H]6O)[C@H](O)C[C@]5(C)[C@H]4CC[C@]3(C)[C@H]1[C@@H]2C` it is 48 AU (inactive).
As to `COc1cc([C@@H]2c3cc4c(cc3[C@@H](O)[C@H]3COC(=O)[C@H]23)OCO4)cc(OC)c1O`, the luciferase signal is 72 AU (inactive).
Take `CC[C@]12C=CCN3CC[C@@]4(c5ccc(OC)cc5N(C)[C@H]4[C@@](O)(C(=O)OC)[C@@H]1OC(C)=O)[C@@H]32`: the luciferase signal was 44 AU (inactive).
`CC(=O)OC1C[C@@]2(C)[C@H](c3ccoc3)C[C@H]3O[C@]32[C@]2(C)C(=O)C(O)=C3C(C)(C)C(=O)C=C[C@]3(C)C12` (some centres not stated): the luciferase signal is 12 AU (inactive).
For the molecule `CC(C)c1cc2c(c(O)c1O)[C@@]1(C(=O)O)CCCC(C)(C)[C@@H]1CC2`, the luciferase signal is 52 AU (inactive).
Take `CN1[C@H]2C[C@H](OC(=O)[C@H](CO)c3ccccc3)C[C@@H]1[C@@H](O)C2`: the luciferase signal was 56 AU (inactive).
With `CN(CC[C@H](N)CC(=O)N[C@H]1C=C[C@H](n2ccc(N)nc2=O)O[C@@H]1C(=O)O)C(=N)N`, the luciferase signal is 80 AU (inactive).
On to `CC[C@@H](C)C(=O)O[C@H]1[C@H](O)[C@H]2[C@@H](CN3C[C@@H](C)CC[C@H]3[C@@]2(C)O)[C@@H]2C[C@]34O[C@]5(O)[C@@H](OC(=O)[C@](C)(O)[C@@H](C)O)CC[C@@]3(C)[C@@H]5[C@@H](OC(C)=O)[C@@H](OC(C)=O)[C@H]4[C@@]21O`, for which the luciferase signal was 88 AU (inactive).
As for `C[C@@H]1O[C@@H](O[C@H]2CC[C@]3(C=O)[C@H]4CC[C@]5(C)[C@@H](C6=CC(=O)OC6)CC[C@]5(O)[C@@H]4CC[C@]3(O)C2)[C@H](O)[C@H](O)[C@H]1O`, the luciferase signal is 4 AU (inactive).
For `CC(=O)OCC1=C(C(=O)O)N2C(=O)[C@@H](NC(=O)CCCC(N)C(=O)O)[C@H]2SC1` (some centres not stated), the luciferase signal was 56 AU (inactive).
Still for that read-out and setting: for `C[C@]12CCC(=O)C[C@@H]1CC[C@@H]1[C@@H]2CC[C@]2(C)C(=O)CC[C@@H]12` the value was 68 AU (inactive).
The same measure, in the same setting: for `CCN1C[C@]2(OC(=O)c3ccccc3NC(C)=O)CC[C@H](OC)[C@]34C1[C@H](C[C@H]23)[C@@]1(O)C[C@H](OC)[C@H]2C[C@@H]4[C@]1(O)[C@H]2OC` the value was 84 AU (inactive); for `C=C[C@H]1CN2CC[C@H]1C[C@H]2[C@H](OC(=O)OCC)c1ccnc2ccc(OC)cc12`, 28 AU (inactive); for `CCN1C[C@]2(COC)[C@H](O)C[C@H](OC)[C@]34C1[C@H]([C@H](OC)[C@H]23)[C@]1(OC(C)=O)[C@H]2[C@@H](OC(=O)c3ccccc3)[C@](O)(C[C@H]24)[C@@H](OC)[C@@H]1O`, 16 AU (inactive).
For `COC(=O)C1=CO[C@@H](C)[C@@H]2CN3CC[C@@]4(C(=O)Nc5ccccc54)[C@@H]3C[C@H]12`, the luciferase signal is 24 AU (inactive).
For `CC(=O)O[C@@H]1CC[C@@]2(C)[C@@H](CC[C@@H]3[C@@H]2CC[C@]2(C)C(=O)CC[C@@H]32)C1`, the luciferase signal was 28 AU (inactive).
Take `CN[C@@H]1[C@@H](O)[C@@H](O[C@@H]2[C@@H](O)[C@H](O[C@H]3O[C@H]([C@@H](C)O)[C@@H](O)[C@H](O)[C@H]3N)[C@@H](N)C[C@H]2N)OC[C@]1(C)O`: the luciferase signal is 52 AU (inactive).
In the case of `CC(=O)OC1CCC2(C)C(CCC3C2CCC2(C)C(C4=CC(=O)OC4)C(OC(C)=O)CC32O)C1` (configuration not stated), the luciferase signal is 16 AU (inactive).
On to `COc1cc2c(cc1OC)[C@@H]1C(=O)c3ccc4c(c3O[C@@H]1CO2)C[C@H](C(C)C)O4`, for which the luciferase signal is 152 AU (inactive).
